Measured values from the OligoGym collection.
Note: reference of the scale not given here.

Each sequence was assayed against ARF4 (assay: pooled miR-30 sensor sort-seq; sequence = guide strand). Details: shRNA.
Sequence TTTGTTTGCAAAAAGTAGCAGC has a sensor-assay potency score (higher = more potent) of -0.61.
Work on TTGAACATACCATGTTCTGTTA yielded a sensor-assay potency score (higher = more potent) of -0.718.
TACAGAATGGTTGTCTTGCCAG showed a sensor-assay potency score (higher = more potent) of -0.56.
AATTTTATCAAACATGTCCTTG gave a sensor-assay potency score (higher = more potent) of -0.486.
Work on TAGCATTTGGCAAATCCTGTTT yielded a sensor-assay potency score (higher = more potent) of -0.434.
For TTGTGTTGCACAAGTGGCTTGA, the sensor-assay potency score (higher = more potent) was 0.462.
In the case of TTGTCTTGCCAGCAGCATCCAA, the sensor-assay potency score (higher = more potent) is reported as -0.778.
With TTTATCAAACATGTCCTTGGTT the sensor-assay potency score (higher = more potent) was 0.237.
TTCTATCTTGACCACCAACATC was tested, and the sensor-assay potency score (higher = more potent) was -1.78.
Sequence TTTCACGATCGTTGCTATCTAC has a sensor-assay potency score (higher = more potent) of 0.0471.
In the case of TAATTTTGTTGTAACAAGCCTA, the sensor-assay potency score (higher = more potent) is reported as -0.0701.
TAATTCTATCTTGACCACCAAC was tested, and the sensor-assay potency score (higher = more potent) was -1.26.
For ATCTTGACCACCAACATCCCAT, the sensor-assay potency score (higher = more potent) was -0.565.
In the case of TTATCAAACATGTCCTTGGTTA, the sensor-assay potency score (higher = more potent) is reported as -0.479.
TATCTTGACCACCAACATCCCA was tested, and the sensor-assay potency score (higher = more potent) was -1.07.
TTATACAGAATGGTTGTCTTGC was tested, and the sensor-assay potency score (higher = more potent) was 0.842.
TTGACAGCCAGTCAAGTCCTTC gave a sensor-assay potency score (higher = more potent) of -0.84.
TACTGTGAAACAAATGTTCTTA was tested, and the sensor-assay potency score (higher = more potent) was 0.474.
With TACCACAAAAATAAGACCCTGG the sensor-assay potency score (higher = more potent) was 0.855.
